Results reported in PubChem BioAssay (NCATS).
Records with an inconclusive call do not appear. Entries that show only a call come without a potency. Active and inactive are the calls of the source. The call rests on the fitted dose curve; in most records, active means well fitted inhibition curve with a large enough effect; inconclusive means small, poorly fitted or top-dose-only effect; inactive means no such curve, though single readings can be large or run the other way. Bridge positions count the residues as written; N and C are the ends. Square brackets hold non-standard residues; d marks the D form. Peptide text beside a SMILES is read from it. * marks the point of attachment. Ileψ(thiazoline)Cys = CC[C@H](C)[C@H](N)C1=N[C@H](C(=O)*)CS1; d(aIle) = CC[C@H](C)[C@@H](N)C(=O)O; dOrn = NCCC[C@@H](N)C(=O)O

Assay: S16 Schwann cell PMP22 intronic element firefly luciferase assay (AID 624032); further: nearly all actives have a fitted effect of over 30% in size
Conditions: S16 rat Schwann cells, PMP22 element FLuc, 24 h; series mostly up to 25.7 µM
Source text: Charcot-Marie-Tooth-Association [CMTA]
National Center for Advancing Translational Sciences [NCATS]
Charcot-Marie-Tooth (CMT) disease was first characterized by Jean-Martin Charcot and Pierre Marie in France and, independently, by Howard Henry Tooth in England in 1886. CMT is one of the most common inherited neurological diseases, affecting approximately 1 in 2,500 Americans. […] The most prevalent type of CMT is known as CMT1A and caused by a duplication of the PMP22 gene which leads to over-expression of this protein. PMP22 is a glycosylated intrinsic membrane protein accounting for 2-5% of the myelin protein content, and its over-expression results in demyelination and subsequently axonal loss.
A pair of cellular transcription-based assays was developed in the S16 rat Schwann cell lines (Hai, M., et al., 2002) stably transfected with orthogonal reporters - firefly luciferase (Fluc) and beta-lactamase (beta-Lac) - whose expression is driven by an intronic regulatory element of the PMP22 gene (Jones, E.A., et al., 2011) to recapitulate endogenous expression of PMP22. The current assay employs Fluc to report on PMP22 expression. A comprehensive library of approved drugs, the NCGC Pharmaceutical Collection (Huang, R., et al., 2011), was screened in the cross-validating platform of the orthogonal reporter assays to identify drug modulators inhibitory towards PMP22 expression.
A set of counter-screens was devised to address non-specific activity of the library. An ATP-dependent CellTiter-Glo assay (developed by Promega Corp) was utilized to control cell viability. In addition, biochemical Fluc enzyme assay was performed to assess direct inhibition of the Fluc enzymatic activity.
Hai, M., Muja, N., DeVries, G.H., Quarles, R.H. and Patel, P.I. Comparative analysis of Schwann cell lines as model systems for myelin gene transcription studies. J Neurosci Res, 2002. 69(4): pp 497-508
Huang, R., Southall, N., Wang, Y., Yasgar A., Shinn P., Jadhav, A. , Nguyen, D.-T. and Austin, C.P., The NCGC pharmaceutical collection: a comprehensive resource of clinically approved drugs enabling repurposing and chemical genomics. Sci Transl Med, 2011. 3(80): p. 80ps16.
S16 Schwann cell PMP22 intronic element firefly luciferase assay
The FLuc-expressing S16 cells were seeded in white solid 1536-well plates at between 500-750 cells/4uL in DMEM medium containing 10% FBS, w/o phenol red. After overnight incubation at 37 degree Celsius/5% C02, 23 nL of compounds or DMSO were delivered to each well using a pin tool, followed by 24h-incubation at 37 degree Celsius/5% C02. Then 4 uL ONE-Glo luminescent substrate mix (Promega) was added to each well. Luminescence was measured on a ViewLux plate reader (Perkin Elmer). The % activity was determined by normalizing to the average readings of PTC124 (a positive control) - treated cells relative to DMSO-treated cells (0% Activity). The concentration-effect curves were then classified based on curve quality (r2), response magnitude and degree of measured activity.

Compound | Potency
CS(=O)(=O)c1ccc([C@H](O)[C@H](CO)NC(=O)C(Cl)Cl)cc1 | inactive
CC1(C)O[C@H]2C[C@@H]3[C@H]4CCC5=CC(=O)CC[C@@]5(C)[C@]4(F)[C@@H](O)C[C@@]3(C)[C@@]2(C(=O)CCl)O1 | inactive
CC(=C(CCOP(=O)(O)O)SC(=O)c1ccccc1)N(C=O)Cc1cnc(C)nc1N | inactive
CCN(CC)[C@@H](C)CN1c2ccccc2Sc2ccccc21 | inactive
O=C1OC(CO)C(O)C(O)C1O (stereo not given) | inactive
CO[C@]1(NC(=O)C2SC(=C(C(N)=O)C(=O)O)S2)C(=O)N2C(C(=O)O)=C(CSc3nnnn3C)CS[C@H]21 (stereo not given in full) | inactive
O[C@@](CCN1CCCC1)(c1ccccc1)C1CCCCC1 | inactive
C[C@H](C(=O)O)c1cccc(Oc2ccccc2)c1 | inactive
O=C(O)[C@@H]1CCCN1 | inactive
CCC1OC(=O)C(C)[C@@H](O[C@H]2C[C@@](C)(OC)C(O)C(C)O2)C(C)[C@@H](O[C@@H]2OC(C)CC(N(C)C)C2O)[C@@](C)(O)CC(C)C(=O)[C@@H](C)C(O)[C@]1(C)O (stereo not given in full) | inactive
CCN[C@@H]1C[C@H](N)[C@H](O[C@H]2OC(CN)=CC[C@H]2N)[C@@H](O)[C@H]1O[C@H]1OC[C@@](C)(O)[C@@H](NC)[C@@H]1O | inactive
C=CCOc1ccccc1OC[C@H](O)CNC(C)C | inactive
CN(C)CCOC(=O)[C@@H](c1ccccc1)C1(O)CCCC1 | inactive
CC(=O)C[C@H](c1ccc([N+](=O)[O-])cc1)c1c(O)c2ccccc2oc1=O | inactive
CCCC[C@H](CC)CN1CN(C[C@@H](CC)CCCC)CC(C)(N)C1 | inactive
CC(=O)OCC(=O)[C@@]1(O)CC[C@@H]2[C@H]3CCC4=CC(=O)C=C[C@]4(C)[C@]3(F)[C@@H](O)C[C@@]21C | inactive
COc1ccc([C@@H]2CC(=O)c3c(O)cc(O[C@H]4O[C@@H](CO[C@H]5O[C@@H](C)[C@@H](O)[C@@H](O)[C@@H]5O)[C@@H](O)[C@@H](O)[C@@H]4O)cc3O2)cc1O | inactive
NC(=O)c1ccc[n+]([C@@H]2O[C@H](COP(=O)([O-])OP(=O)(O)OC[C@H]3O[C@@H](n4cnc5c(N)ncnc54)[C@@H](O)[C@@H]3O)[C@@H](O)[C@@H]2O)c1 | inactive
C[C@H](O)Cn1cnc2c1c(=O)n(C)c(=O)n2C | inactive
COc1cc2nc(N3CCN(C(=O)[C@@H]4CCCO4)CC3)nc(N)c2cc1OC | inactive

Compound | Potency
CCC(=O)O[C@@]1(C(=O)SCF)[C@@H](C)C[C@H]2[C@@H]3C[C@@H](F)C4=CC(=O)C=C[C@@]4(C)[C@]3(F)[C@@H](O)C[C@]21C | inactive
C[C@H](Oc1ccccc1)C(=O)N[C@@H]1C(=O)N2[C@@H]1SC(C)(C)[C@@H]2C(=O)O | inactive
CNC1C(OC2C(O[C@@H]3C(O)C(O)[C@@H](N=C(N)N)C(O)C3N=C(N)N)OC(C)[C@@]2(O)CO)OC(CO)C(O)C1O (stereo not given in full) | inactive
NC(=O)N[C@H]1NC(=O)NC1=O | inactive
CC(=O)OCC(=O)[C@@]12OC3(CCCC3)OC1CC1C3CCC4=CC(=O)C=C[C@@]4(C)[C@]3(F)C(O)C[C@]12C (stereo not given in full) | inactive
NC[C@@H]1O[C@@H](O[C@H]2[C@H](O)[C@H](O[C@@H]3O[C@H](CO)[C@@H](O)[C@H](N)[C@@H]3O)[C@@H](N)C[C@H]2N)[C@H](N)C[C@@H]1O | inactive
N[C@@H]1C(O)OC(CO)C(O)C1O (stereo not given in full) | inactive
NC(CCC(=O)N[C@@H](CS)C(=O)NCC(=O)O)C(=O)O (stereo not given in full) | inactive
C[C@@H](CNC1CCCCC1)OC(=O)c1ccccc1 | inactive
CC(=O)N[C@H](CC(C)C)C(=O)O | inactive
COc1ccc(OC)c([C@H](O)CNC(=O)CN)c1 | inactive
CO[C@H]1[C@H](O[C@H]2O[C@@H](C)[C@@H](O[C@@H]3C[C@](C)(O)[C@H](OC(=O)CC(C)C)[C@H](C)O3)[C@@H](N(C)C)[C@@H]2O)[C@@H](CC=O)C[C@@H](C)[C@@H](O)/C=C\C=C/C[C@@H](C)OC(=O)C[C@H]1OC(C)=O | inactive
C[C@@H]1O[C@H](O[C@@H]2\C=C/C=C\C=C/C=C\C[C@H](C)OC(=O)/C=C\[C@H]3O[C@@H]3C[C@H](O)C[C@]3(O)C[C@@H](O)[C@@H](C(=O)O)[C@H](C2)O3)[C@@H](O)[C@H](N)[C@@H]1O (stereo in doubt) | inactive
CC[C@H](C)[C@H](N)C1=N[C@H](C(=O)N[C@@H](CC(C)C)C(=O)N[C@@H](CCC(=O)O)C(=O)N[C@@H](C(=O)N[C@H]2CCCCNC(=O)[C@@H](CC(N)=O)NC(=O)[C@@H](CC(=O)O)NC(=O)[C@@H](Cc3cnc[nH]3)NC(=O)[C@@H](Cc3ccccc3)NC(=O)[C@@H]([C@@H](C)CC)NC(=O)[C@@H](CCCN)NC2=O)[C@@H](C)CC)CS1 ({Ileψ(thiazoline)Cys}-LE[d(aIle)]K[dOrn][d(aIle)][dF][dH][dD][dN]; lactam 4-C) | inactive
C=C1c2c(Cl)ccc(O)c2C(O)=C2C(=O)[C@@]3(O)C(O)=C(C(N)=O)C(=O)[C@@H](N(C)C)[C@@H]3[C@@H](O)[C@H]12 | inactive
O=C1O[C@H](CN2CCOCC2)CN1/N=C\c1ccc([N+](=O)[O-])o1 | inactive
CO[C@H]1[C@H](O[C@H]2O[C@@H](C)[C@@H](O[C@@H]3C[C@](C)(O)[C@H](O)[C@H](C)O3)[C@@H](N(C)C)[C@@H]2O)[C@@H](CC=O)C[C@@H](C)[C@@H](O[C@H]2CC[C@H](N(C)C)[C@H](C)O2)/C=C\C=C/C[C@@H](C)OC(=O)C[C@H]1O | inactive
Cc1ccc(S(=O)(=O)NC(=O)NN2C[C@H]3CCC[C@@H]3C2)cc1 | inactive
Cc1cccc(C)c1NC(=O)[C@H](C)N | inactive
CC(C)(C)NC[C@H](O)COc1cccc2c1C[C@@H](O)[C@@H](O)C2 | inactive
